Results on seven compounds are retold here after PubChem BioAssay (Tox21).

Test [1] can be described thus: Nuclear factor erythroid 2-related factor 2/antioxidant responsive element (Nrf2/ARE) small molecule agonists: qHTS cell viability counter screen in human keratinocytes (AID 1919968; active means well fitted curve in the direction sought with a large enough effect in the repeat runs; an effect the other way counts as inactive or inconclusive; further: nearly all actives have a fitted effect of over 55% in size; further: potency means the concentration at half of the fitted maximal effect). The method, boiled down: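 Seed 1,500 KeratinoSens cells per well, then incubate 5 h at 37 C/5% CO2. Add compounds in DMSO and incubate 23 h. Add CellTiter-Fluor, wait 1 h and read fluorescence.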

A short description of test [2]: Nuclear factor erythroid 2-related factor 2/antioxidant responsive element (Nrf2/ARE) small molecule agonists: luciferase reporter gene qHTS assay in human keratinocytes (AID 1919969). Further: nearly all actives have a fitted effect of over 35% in size.
Test [3] addresses Gonadotropin-releasing hormone receptor (Homo sapiens) (UniProt P30968). Put plainly: Human gonadotropin-releasing hormone receptor (GnRHR) small molecule agonists, calcium flux assay in GnRHR-HEK293 cells (AID 1920063). Further: nearly all actives have a fitted effect of over 35% in size. The procedure, abridged: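 Cells: HEK293 stably expressing human GnRHR. Steps: overnight (18 h) culture, 1 h calcium dye loading at 37 C, compound addition, kinetic fluorescence read at 480/540 nm. Each compound tested at 15 concentrations in triplicate.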

Test [4] concerns the target KiSS-1 receptor (Homo sapiens) (UniProt Q969F8). The test can be described thus: Human kisspeptin (KISS1R) small molecule agonists, calcium flux assay in KISS1R-HEK293 cells (AID 1920064; active means well fitted curve in the direction sought with a large enough effect in the repeat runs; an effect the other way counts as inactive or inconclusive). The method, boiled down:
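Cells plated and incubated 18 h; dye added, 1 h at 37 C; compounds in DMSO pinned in; signal read at 480/540 nm every second for 3 min. Each compound tested at 15 concentrations in triplicate.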

The nature of test [5]: G protein-coupled receptor (GPCR) small molecule agonists, calcium flux assay: HEK293 wild type cell line counter screen (AID 1920065). The procedure, abridged:
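Counter-screen of the Tox21 10K library for non-specific calcium release: dye-loaded cells received compounds in DMSO and were monitored by kinetic fluorescence (480/540 nm, 3 min). Fifteen concentrations, run in triplicate.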

Test [6] in a line: p53 small molecule agonists, cell-based qHTS assay with rat liver microsomes (AID 1963578). The method, boiled down: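 p53RE-bla cells, 4,000/well, pre-incubated 5 h, then given compounds plus rat liver microsomes (0.5 mg/mL final) and NADPH (0.5 mg/mL final). Incubation 16 h at 37 C; beta-lactamase reporter read by LiveBLAzer fluorescence after 2 h at room temperature.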
Test [7] can be described thus: p53 small molecule agonists, cell-based qHTS assay with human liver microsomes: qHTS cell viability counter screen (AID 1963579). Further: nearly all actives have a fitted effect of over 45% in size. The procedure, abridged: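 p53RE-bla cells, 4,000/well, dosed 5 hours after plating, with human liver microsomes (0.5 mg/mL final) plus NADPH (0.5 mg/mL final), 16 hours at 37 C. Viability read as CellTiter-Glo luminescence after 30 min at room temperature.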

Test [8] in a line: p53 small molecule agonists, cell-based qHTS assay with rat liver microsomes: qHTS cell viability counter screen (AID 1963580). Further: nearly all actives have a fitted effect of over 45% in size. The procedure, abridged: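 Intracellular ATP, by CellTiter-Glo luminescence, defines viability. HCT-116 p53RE-bla cells, 4,000 per well, were compound-treated in the presence of rat liver microsomes and NADPH for 16 h at 37 C.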
Test [9] is described as follows: p53 small molecule agonists, cell-based qHTS assay: qHTS cell viability counter screen (AID 1963581). Further: nearly all actives have a fitted effect of over 45% in size. The procedure, abridged: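 Cells: HCT-116 with p53 response element-driven beta-lactamase. Treatment: 16 h, 37 C, compounds in DMSO. Read: CellTiter-Glo luminescence after 30 min RT.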
Test [10] in a line: p53 small molecule agonists, cell-based qHTS assay (AID 1963582; active means well fitted activation curve with a large enough effect in the signal ratio in the repeat runs, not every such curve was filed as active; the % refers to the signal ratio). The method, boiled down:
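Quantitative HTS in p53RE-bla cells: after a 5 h settling period, compounds delivered in DMSO were left on cells for 16 h at 37 C, and reporter induction was measured as fluorescence following 2 h substrate loading.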

Test [11] deals with 5-hydroxytryptamine receptor 2A (Homo sapiens) (UniProt P28223). The test can be described thus: 5-hydroxytryptamine receptor 2A (HTR2A) small molecule antagonists, cell-based qHTS assay (AID 1963586). Further: nearly all actives have a fitted effect of over 45% in size. Further: potency means the concentration at half of the fitted maximal effect. The procedure, abridged: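 Antagonist-mode intracellular calcium assay: DOI (4 nM) added after 5 min compound pre-incubation at room temperature to dye-loaded HTR2A-CHO cells. Fluorescence followed for 3 min, sampled every second.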
Sequence of 5-hydroxytryptamine receptor 2A (Homo sapiens) (P28223 whole entry, looked up): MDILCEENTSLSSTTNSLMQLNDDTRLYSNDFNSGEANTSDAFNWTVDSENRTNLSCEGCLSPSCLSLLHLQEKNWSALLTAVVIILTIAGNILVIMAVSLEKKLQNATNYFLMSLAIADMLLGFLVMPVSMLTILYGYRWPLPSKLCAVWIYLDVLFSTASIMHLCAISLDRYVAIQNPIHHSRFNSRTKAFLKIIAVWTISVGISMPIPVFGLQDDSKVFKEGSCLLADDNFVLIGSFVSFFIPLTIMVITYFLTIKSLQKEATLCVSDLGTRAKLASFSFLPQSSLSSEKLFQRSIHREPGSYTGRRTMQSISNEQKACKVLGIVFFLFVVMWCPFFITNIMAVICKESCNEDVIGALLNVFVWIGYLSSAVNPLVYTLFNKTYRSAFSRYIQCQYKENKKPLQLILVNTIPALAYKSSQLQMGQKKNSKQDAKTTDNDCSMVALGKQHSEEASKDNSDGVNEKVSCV

Test [12] has the same target. Put plainly: 5-hydroxytryptamine receptor 2A (HTR2A) small molecule agonists, cell-based qHTS assay (AID 1963587). Further: nearly all actives have a fitted effect of over 30% in size. The procedure, abridged:
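Kinetic calcium-flux fluorescence (2 min, 1 sec intervals) after compound addition in agonist mode. HTR2A-CHO cells were cultured 18 h, then dye-loaded 1 h at 37 C.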

Test [13] deals with Muscarinic acetylcholine receptor M1 (Homo sapiens) (UniProt P11229). Put plainly: Cholinergic receptor muscarinic 1 (CHRM1) small molecule antagonists, cell-based qHTS assay (AID 1963588). Further: nearly all actives have a fitted effect of over 40% in size. Further: potency means the concentration at half of the fitted maximal effect. The procedure, abridged:
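CHRM1-CHO calcium-flux assay, antagonist mode. Cells were seeded 18 h, dye-loaded 1 h at 37 C and given compound for 5 min at RT, then acetylcholine was added at 50nM. FDSS fluorescence was read 3 min; 15 concentrations, three runs.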

For test [14] the target is unchanged. Put plainly: Cholinergic receptor muscarinic 1 (CHRM1) small molecule agonists, cell-based qHTS assay (AID 1963589). Further: nearly all actives have a fitted effect of over 35% in size. The procedure, abridged: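 Agonist-mode qHTS in CHO cells stably carrying human muscarinic M1. Intracellular calcium is tracked by fluorescence every second after compound transfer; each compound runs at 15 concentrations in three independent runs.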

Test [15] is described as follows: cAMP Responsive Elements (CRE) small molecule agonists, cell-based qHTS assay (AID 1963590). The procedure, abridged: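 Agonist mode qHTS in CRE-bla HEK 293T cells: compounds dosed from DMSO for 3 h at 37 C/5% CO2, followed by LiveBLAzer B/G FRET substrate for 2 h at room temperature.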
Test [16] in a line: cAMP Responsive Elements (CRE) small molecule antagonists, cell-based qHTS assay (AID 1963591; active means well fitted inhibition curve with a large enough effect in the signal ratio in the repeat runs, not every such curve was filed as active; the % refers to the signal ratio). The method, boiled down:
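Antagonist mode: test compounds are co-incubated with the adenylyl cyclase activator NKH477 (0.25 uM final) on CRE-bla HEK293T cells for 3 h at 37 °C, followed by LiveBLAzer substrate loading.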

Test [17] concerns the target Beta-2 adrenergic receptor (Homo sapiens) (UniProt P07550). The test can be described thus: Adrenergic beta2 receptor (ADRB2) small molecule agonists, cell-based qHTS assay (AID 1963593).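 Further: CHO cells stably overexpressing human ADRB2.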 The procedure, abridged:
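CHO cells stably over-expressing ADRB2 were plated overnight at 37C, then dosed with compounds plus a stimulation mix containing 100uM IBMX and 25uM Ro-20-1724 for 0.5hr at room temperature. cAMP was measured by HTRF competition, 1hr.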

Test [18] has as its target D(2) dopamine receptor (Homo sapiens) (UniProt P14416). The test can be described thus: Dopamine D2 receptor (DRD2) small molecule agonists, cell-based qHTS assay (AID 1963594). Further: nearly all actives have a fitted effect of over 35% in size. The procedure, abridged:
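cAMP accumulation in DRD2-HEK293 cells measured by HTRF after 1 h detection; compounds added 10 min before NKH477 (200nM […]) forskolin-analogue stimulation, 30 min at room temperature, with Ro20-1724 present at 0.1 mM final.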

Test [19] addresses Beta-2 adrenergic receptor (Homo sapiens) (UniProt P07550). Put plainly: Adrenergic beta2 receptor (ADRB2) small molecule antagonists, cell-based qHTS assay (AID 1963592). Further: series mostly up to about 92 µM; nearly all actives have a fitted effect of over 50% in size. The method, boiled down: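 Cells (CHO, stable ADRB2 overexpression) incubated 18-20hr at 37C; compounds added from DMSO; agonist mix (1nM isoproterenol, 100uM IBMX, 25uM Ro-20-1724) added; 0.5hr RT; d2-cAMP and anti-cAMP-cryptate added; 1hr RT; 665/615 nm read.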

The target of test [20] is D(2) dopamine receptor (Homo sapiens) (UniProt P14416). Put plainly: Dopamine D2 receptor (DRD2) small molecule antagonists, cell-based qHTS assay (AID 1963595; active means well fitted inhibition curve with a large enough effect in the signal ratio in the repeat runs, with a control signal flat; the % refers to the signal ratio; further: potency means the concentration at half of the fitted maximal effect). The procedure, abridged: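 HTRF cAMP read-out at 665 and 620 nm emission (340 nm excitation). Antagonist mode: compounds were tested against 12 nM quinpirole in DRD2-HEK293 cells, with 200 nM NKH477 raising cAMP and 0.1 mM Ro20-1724 blocking its breakdown.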
Sequence of D(2) dopamine receptor (Homo sapiens) (P14416 whole entry, looked up): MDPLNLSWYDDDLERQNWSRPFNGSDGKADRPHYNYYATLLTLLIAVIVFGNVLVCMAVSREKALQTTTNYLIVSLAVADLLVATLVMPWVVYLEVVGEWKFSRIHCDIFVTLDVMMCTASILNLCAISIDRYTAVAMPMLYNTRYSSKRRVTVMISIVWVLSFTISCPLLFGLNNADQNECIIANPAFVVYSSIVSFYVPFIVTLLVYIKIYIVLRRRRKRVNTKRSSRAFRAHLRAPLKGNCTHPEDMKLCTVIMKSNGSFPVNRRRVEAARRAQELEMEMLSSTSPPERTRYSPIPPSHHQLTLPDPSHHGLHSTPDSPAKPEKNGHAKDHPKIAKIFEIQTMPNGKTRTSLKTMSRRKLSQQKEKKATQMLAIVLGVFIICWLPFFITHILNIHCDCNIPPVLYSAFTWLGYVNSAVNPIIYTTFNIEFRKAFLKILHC

SMILES strings stand for the structures. Unmarked numbers belong to inactive results. Results filed as inconclusive are left out. Activity calls are given as the source filed them. Unless noted, the call rests on the fitted dose curve.

Sequence of Beta-2 adrenergic receptor (Homo sapiens) (P07550 whole entry, looked up): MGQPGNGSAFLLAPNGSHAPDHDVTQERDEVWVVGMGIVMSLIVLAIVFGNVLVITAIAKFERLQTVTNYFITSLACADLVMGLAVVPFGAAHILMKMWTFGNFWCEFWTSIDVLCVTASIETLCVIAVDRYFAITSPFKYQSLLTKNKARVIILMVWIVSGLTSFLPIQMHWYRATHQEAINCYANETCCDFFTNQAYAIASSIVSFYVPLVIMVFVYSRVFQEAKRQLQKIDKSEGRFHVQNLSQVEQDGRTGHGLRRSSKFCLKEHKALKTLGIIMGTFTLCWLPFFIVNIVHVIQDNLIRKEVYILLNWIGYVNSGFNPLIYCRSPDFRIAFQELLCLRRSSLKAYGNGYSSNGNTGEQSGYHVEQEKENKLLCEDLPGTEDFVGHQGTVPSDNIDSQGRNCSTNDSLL
Sequence of Muscarinic acetylcholine receptor M1 (Homo sapiens) (P11229 whole entry, looked up): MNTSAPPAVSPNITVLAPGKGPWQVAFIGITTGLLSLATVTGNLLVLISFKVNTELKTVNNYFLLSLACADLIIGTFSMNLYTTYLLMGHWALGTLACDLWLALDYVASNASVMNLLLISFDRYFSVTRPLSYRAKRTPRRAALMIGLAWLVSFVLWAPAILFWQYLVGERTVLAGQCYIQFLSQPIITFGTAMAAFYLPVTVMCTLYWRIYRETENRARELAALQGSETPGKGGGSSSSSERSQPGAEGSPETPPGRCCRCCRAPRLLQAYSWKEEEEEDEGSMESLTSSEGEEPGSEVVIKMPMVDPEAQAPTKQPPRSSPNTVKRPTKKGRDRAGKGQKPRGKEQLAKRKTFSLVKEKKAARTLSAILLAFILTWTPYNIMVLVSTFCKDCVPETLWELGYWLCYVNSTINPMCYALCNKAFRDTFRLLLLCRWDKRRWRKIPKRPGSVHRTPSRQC
Sequence of KiSS-1 receptor (Homo sapiens) (Q969F8 whole entry, looked up): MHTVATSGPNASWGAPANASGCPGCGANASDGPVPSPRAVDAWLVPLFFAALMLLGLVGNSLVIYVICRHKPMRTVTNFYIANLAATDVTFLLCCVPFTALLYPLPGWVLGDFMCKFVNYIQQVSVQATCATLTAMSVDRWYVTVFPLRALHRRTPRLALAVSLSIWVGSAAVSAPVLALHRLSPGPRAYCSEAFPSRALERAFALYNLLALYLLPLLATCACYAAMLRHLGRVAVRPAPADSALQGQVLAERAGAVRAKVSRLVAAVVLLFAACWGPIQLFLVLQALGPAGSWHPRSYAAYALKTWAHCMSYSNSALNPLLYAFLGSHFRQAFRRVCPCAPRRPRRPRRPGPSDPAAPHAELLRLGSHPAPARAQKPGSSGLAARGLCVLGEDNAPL
Sequence of Gonadotropin-releasing hormone receptor (Homo sapiens) (P30968 whole entry, looked up): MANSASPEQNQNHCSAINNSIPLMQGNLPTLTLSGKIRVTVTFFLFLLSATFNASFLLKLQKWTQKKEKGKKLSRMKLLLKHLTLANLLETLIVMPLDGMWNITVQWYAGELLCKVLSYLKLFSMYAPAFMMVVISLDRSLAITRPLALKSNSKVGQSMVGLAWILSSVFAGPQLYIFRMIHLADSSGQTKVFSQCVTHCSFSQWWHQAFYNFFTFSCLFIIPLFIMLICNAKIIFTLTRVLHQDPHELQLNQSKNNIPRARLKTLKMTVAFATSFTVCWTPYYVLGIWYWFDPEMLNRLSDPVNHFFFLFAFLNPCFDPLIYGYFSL

For `CC(=O)OC/C=C(/C)CCC=C(C)C`, the Potency result in test [1], in test [2], in test [3], in [4], in test [5] and in [6] was “inactive” each time. For the same compound, the Potency entry in [7], in test [8], in test [9], in [10], in [11] and in test [12] was “inactive” throughout. The Potency entry in test [13], in [14], in test [15], in test [16], in [17] and in test [18] was “inactive” in each case.
Regarding `C=C(C)C(=O)OCCOC(=O)CC(C)=O`, the Potency result in [1], in [2], in [3], in test [4], in [5] and in test [6] was “inactive” in each case. Besides, the Potency entry in test [7], in test [8], in test [9], in test [10], in [12] and in test [13] was “inactive” in each case. Also, the Potency result in test [14], in test [19], in test [18] and in test [20] was “inactive” in each case.
On to `CC1(C)O[C@@H]2C[C@H]3[C@@H]4CCC5=CC(=O)CC[C@]5(C)[C@@]4(F)[C@@H](O)C[C@]3(C)[C@]2(C(=O)CCl)O1`, for which the Potency entry in [1], in test [2], in test [3], in test [4], in test [5] and in test [6] was “inactive” each time. The Potency entry in test [7], in test [8], in [9], in test [10], in test [15] and in test [19] was “inactive” in each case. The Potency entry in test [17], in [18] and in test [20] was “inactive” each time.
Regarding `COc1cc(C(=O)OCCCN2CCCN(CCCOC(=O)c3cc(OC)c(OC)c(OC)c3)CC2)cc(OC)c1OC`, the Potency result in [1], in test [2], in test [3], in [4], in [5] and in test [6] was “inactive” each time. The Potency entry in test [7], in [8], in test [9], in [10], in test [11] and in test [14] was “inactive” in each case. For the same compound, the Potency entry in test [15], in test [19], in test [18] and in [20] was “inactive” throughout. Further, the Potency in [13] was 7.29 µM (active).
`Cc1oc(-c2ccccc2)nc1CCOc1cccc2c1ccn2CCC(=O)O`: the Potency result in test [1], in [2], in test [3], in [4], in test [5] and in test [6] was “inactive” each time. Moreover, the Potency result in [7], in test [8], in test [9], in test [11], in test [13] and in test [14] was “inactive” throughout. Moreover, the Potency entry in [19], in [18] and in test [20] was “inactive” each time.
Consider `O=C1NC2CCCCN2C12CCN(CCCN1c3ccccc3CCc3ccc(Cl)cc31)CC2` (configuration not stated), for which the Potency in test [1] is 29.8 µM (active); in [11] it was 36.5 nM (active); in test [13] it was 1.3 µM (active); in test [20], 335 nM (active). The Potency result in test [2], in [3], in [4], in test [5], in [6] and in [7] was “inactive” in each case. Moreover, the Potency result in test [8], in test [9], in test [12], in [14] and in test [18] was “inactive” throughout.
`CCn1c(=O)c2c(nc(/C=C/c3ccc(OC)c(OC)c3)n2C)n(CC)c1=O`: the Potency entry in test [1], in test [2], in test [3], in [4], in test [5] and in test [6] was “inactive” in each case. For the same compound, the Potency entry in [7], in test [8], in test [9], in test [10], in test [12] and in test [13] was “inactive” in each case. For the same compound, the Potency entry in test [14], in test [16], in test [18] and in test [20] was “inactive” throughout.
